# Laboratory results as given in PubChem BioAssay (Tox21).
# “And” between values parts separate entries of the source, which are not always exact repeats. Equal values may be shown once. Values without a mark were called inactive. Records with an inconclusive call do not appear. Where a call stands in place of a potency, no number is given. The source made the active and inactive calls. Unless noted, calls follow the shape of the dose curve; as a rule, active = well fitted curve in the direction sought with a large enough effect in the repeat runs; inconclusive = weak or mixed curves; inactive = no such curve, though single readings can be large; an effect the other way counts as inactive or inconclusive.
# Experiments:
# [1] = qHTS assay to identify small molecule antagonists of the androgen receptor (AR) signaling pathway using the MDA cell line in the presence of 0.5 nM R1881 - cell viability counter screen (AID 1259242); also: nearly all actives have a fitted effect of over 45% in size; also: potency is read from the fitted curve at half-maximal effect
# Outline: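 MDA-kb2 cells (human breast carcinoma, stably carrying MMTV-luciferase reporter) were exposed to compounds with 0.5 nM R1881 (final) for 16 hr at 37C, 0% CO2; viability then read as live-cell protease fluorescence (CellTiter-Fluor, 30 min) in the same wells.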
# [2] = qHTS assay to identify small molecule HDAC inhibitors (AID 1259364); also: nearly all actives have a fitted effect of over 45% in size; also: potency is read from the fitted curve at half-maximal effect; as to activity change, negative = inhibition: top concentration of the series differs between compounds
# Outline: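 Wild-type HCT-116 cells were plated overnight, exposed to compounds for 2 h at 37 °C, then given HDAC-Glo class I/II luminogenic reagent for 30 min at room temperature before luminescence was read.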
# [3] = qHTS assay to identify small molecule agonists of the sonic hedgehog signaling (Shh) pathway - cell viability counter screen (AID 1259366); also: nearly all actives have a fitted effect of over 50% in size; also: potency is read from the fitted curve at half-maximal effect
# Outline: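 In quantitative high-throughput format, 3T3 Gli1-Luc cells were exposed to compounds for 24hr and multiplexed for viability using CellTiter-Fluor, incubated 1hr at 37C before the fluorescence read.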
# [4] = qHTS assay to identify small molecule antagonists of the sonic hedgehog signaling (Shh) pathway - cell viability counter screen (AID 1259367); also: nearly all actives have a fitted effect of over 55% in size; also: potency is read from the fitted curve at half-maximal effect
# Outline: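 NIH/3T3-derived Gli1-Luc reporter cells, 2,000/well, plated 4 hr before compound addition, then stimulated with conditioned medium for 24 hr at 37C. Viability measured in the same wells by CellTiter-Fluor fluorescence, reagent added at 23 hr for 1 hr.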
# [5] = qHTS assay to identify small molecule agonists of the sonic hedgehog signaling (Shh) pathway (AID 1259368; calls by dose curve; also: series mostly up to about 92 µM; nearly all actives have a fitted effect of over 15% in size)
# Outline: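 NIH/3T3-derived 3T3Gli1-Luc cells carrying a stably integrated Gli1 response element–firefly luciferase reporter were plated, left 4 hr at 37 C, then given compounds in DMSO for 24 hr. Luminescence was read 30 min after adding luciferase reagent.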
# [6] = qHTS assay to identify small molecule antagonists of the sonic hedgehog signaling (Shh) pathway (AID 1259369; calls by dose curve; also: nearly all actives have a fitted effect of over 45% in size; also: potency is read from the fitted curve at half-maximal effect)
# Outline: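 NIH/3T3-derived 3T3Gli1-Luc cells with stably integrated Gli1-Luc reporter were preincubated 4hr at 37 C, then given compounds in DMSO plus Shh conditioned medium and incubated 24hr. Firefly luciferase luminescence read after 30min reagent at room temperature.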
# [7] = target: Estrogen receptor beta (Homo sapiens) (UniProt Q92731); assay: qHTS assay to identify small molecule agonists of the estrogen receptor beta (ER-beta) signaling pathway (AID 1259377; active = well fitted activation curve with a large enough effect in the signal ratio in the repeat runs, not every such curve was filed as active; the % refers to the signal ratio)
# Outline: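 Reporter cells (HEK293T, ER-beta-UAS-bla) receive compounds or DMSO after a 6 hr pre-incubation. They then incubate 16 hr at 37C/5% CO2, and fluorescence from LiveBLAzer B/G substrate is measured after 2 hours at room temperature.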
# [8] = qHTS assay to identify small molecule agonists of the androgen receptor (AR) signaling pathway in the presence of an antagonist - cell viability counter screen (AID 1259379); also: nearly all actives have a fitted effect of over 25% in size; also: potency is read from the fitted curve at half-maximal effect; as to activity change, negative = cytotoxicity: series mostly up to about 92 µM
# Outline: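 MDA-kb2 human breast carcinoma cells (stable MMTV-luciferase, AR/GR responsive) were seeded 3,000 cells/well, pre-incubated 5 hr at 37C without CO2, then given 3.0uM nilutamide and compounds at 15 concentrations for 16 hr. Viability was read by CellTiter-Fluor fluorescence.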
# [9] = qHTS assay to identify small molecule agonists of the estrogen receptor beta (ER-beta) signaling pathway - cell viability counter screen (AID 1259380); also: nearly all actives have a fitted effect of over 30% in size; also: potency is read from the fitted curve at half-maximal effect
# Outline: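 ER-beta-UAS-bla HEK293T cells in medium with 2% charcoal-stripped FBS were preincubated 6 hr at 37C, dosed with compound in DMSO for 16 hr, then after the bla read, CellTiter-Glo was added for 30 min at room temperature; luminescence recorded.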
# [10] = target: Estrogen receptor (Homo sapiens) (UniProt P03372); assay: qHTS assay to identify small molecule agonists of the estrogen receptor alpha (ER-alpha) signaling pathway in the presence of an antagonist (AID 1259383; calls by dose curve; also: top concentration of the series differs between compounds; nearly all actives have a fitted effect of over 15% in size)
# Outline: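 VM7Luc4E2 cells (endogenous full-length ER-alpha, 4×ERE-luciferase) were precultured 5 days in phenol red-free medium with 10% charcoal-stripped FBS, given 10.0nM ICI-182,780 (final), then treated with compounds at 15 concentrations for 22hr at 37C; luminescence read with ONE-Glo.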
# [11] = qHTS assay to identify small molecule agonists of the estrogen receptor alpha (ER-alpha) signaling pathway in the presence of an antagonist - cell viability counter screen (AID 1259386); also: nearly all actives have a fitted effect of over 30% in size; also: potency is read from the fitted curve at half-maximal effect; as to activity change, negative = cytotoxicity: series mostly up to about 92 µM
# Outline: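 VM7Luc4E2 cells (endogenous full-length ER-alpha, 4×ERE-luciferase) were held 5 days in phenol red-free medium with 10% charcoal-stripped FBS, plated, then given 10.0nM ICI-182,780 and compounds at 15 concentrations for 22hr at 37C; viability read by CellTiter-Fluor fluorescence.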
# [12] = target: Estrogen receptor beta (Homo sapiens) (UniProt Q92731); assay: qHTS assay to identify small molecule antagonists of the estrogen receptor beta (ER-beta) signaling pathway (AID 1259378; active = well fitted inhibition curve with a large enough effect in the signal ratio in the repeat runs, not every such curve was filed as active; the % refers to the signal ratio; also: potency is read from the fitted curve at half-maximal effect)
# Outline: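 ER-beta-UAS-bla HEK293T cells in 2% charcoal-stripped FBS medium treated with compound plus 1nM final 17-beta-estradiol for 16 hr at 37C. Beta-lactamase reporter read by FRET substrate fluorescence after 2 hours at room temperature.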
# [13] = qHTS assay to identify small molecule agonists or antagonists of the thyroid stimulating hormone receptor (TSHR) signaling pathway - wild type cell line counter screen (AID 1259384; calls by dose curve)
# Outline: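 Wild-type Hek293 cells, 800/well, 18 h at 37C, then compound with Ro20-1724 for 30 min RT. cAMP by HTRF (cAMP-d2/anti-cAMP cryptate), 1 h RT, fluorescence read. 15 concentrations, triplicates.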
# [14] = target: Thyrotropin receptor (Homo sapiens) (UniProt P16473); assay: qHTS assay to identify small molecule antagonists of the thyroid stimulating hormone receptor (TSHR) signaling pathway (AID 1259385; calls by dose curve; also: nearly all actives have a fitted effect of over 20% in size; also: potency is read from the fitted curve at half-maximal effect)
# Outline: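 TSHR-HEK293 cells (800/well) plated 18 h, then compounds with Ro20-1724 and TSH at 1.5 ng/mL final, 30 min at room temperature. cAMP quantified by HTRF (cAMP-d2/anti-cAMP-cryptate, 1 h); 15 concentrations in triplicate.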
# [15] = qHTS assay to identify small molecule HDAC inhibitors - cell viability counter screen (AID 1259365); also: series mostly up to about 92 µM; nearly all actives have a fitted effect of over 50% in size
# Outline: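 Measured quantity is CellTiter-Glo luminescence from wild-type HCT-116 cells after compound incubation of 2hr at 37C, 5% CO2; reagent developed 30min at room temperature.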
# [16] = qHTS assay to identify small molecule antagonists of the estrogen receptor beta (ER-beta) signaling pathway - cell viability counter screen (AID 1259382); also: nearly all actives have a fitted effect of over 55% in size; also: potency is read from the fitted curve at half-maximal effect; as to activity change, negative = cytotoxicity: series mostly up to about 92 µM
# Outline: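 ER-beta-UAS-bla HEK293T cells (2,000/well, 2% charcoal-stripped FBS) were pre-incubated 6 hr at 37C, then given compound plus 1nM final 17-beta-estradiol for 16 hr. Viability was read in the same wells by CellTiter-Glo luminescence after 30 min at room temperature.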
# [17] = target: Estrogen receptor (Homo sapiens) (UniProt P03372); assay: qHTS assay to identify small molecule antagonists of the estrogen receptor alpha (ER-alpha) signaling pathway using the BG1 cell line in the presence of 0.1 nM 17-beta-estradiol (AID 1259244); also: nearly all actives have a fitted effect of over 50% in size; also: potency is read from the fitted curve at half-maximal effect
# Outline: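 VM7Luc4E2 cells (endogenous full-length ER-alpha, stable 4xERE-luciferase) were grown 5 days in phenol red-free medium with charcoal-stripped FBS, then exposed 22 h at 37C to compounds plus 0.1 nM (final) 17beta-estradiol; ONE-Glo luminescence read-out.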
# Sequence of Estrogen receptor (Homo sapiens) (P03372 whole entry, looked up): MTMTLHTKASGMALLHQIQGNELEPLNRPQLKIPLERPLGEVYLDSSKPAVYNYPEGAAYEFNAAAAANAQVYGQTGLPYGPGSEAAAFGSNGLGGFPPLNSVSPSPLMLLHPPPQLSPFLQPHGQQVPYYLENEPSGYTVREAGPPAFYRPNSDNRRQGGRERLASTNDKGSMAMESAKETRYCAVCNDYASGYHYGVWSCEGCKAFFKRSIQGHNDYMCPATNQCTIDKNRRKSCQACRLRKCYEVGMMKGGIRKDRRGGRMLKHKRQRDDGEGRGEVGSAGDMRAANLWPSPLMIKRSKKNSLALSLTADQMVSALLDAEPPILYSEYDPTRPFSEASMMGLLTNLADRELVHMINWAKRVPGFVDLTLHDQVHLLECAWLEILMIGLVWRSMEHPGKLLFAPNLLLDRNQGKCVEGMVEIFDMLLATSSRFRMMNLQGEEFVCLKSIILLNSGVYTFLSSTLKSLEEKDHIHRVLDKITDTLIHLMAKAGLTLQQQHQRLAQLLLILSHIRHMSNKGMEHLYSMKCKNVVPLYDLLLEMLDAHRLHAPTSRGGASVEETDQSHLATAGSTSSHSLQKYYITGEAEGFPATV
# Sequence of Thyrotropin receptor (Homo sapiens) (P16473 whole entry, looked up): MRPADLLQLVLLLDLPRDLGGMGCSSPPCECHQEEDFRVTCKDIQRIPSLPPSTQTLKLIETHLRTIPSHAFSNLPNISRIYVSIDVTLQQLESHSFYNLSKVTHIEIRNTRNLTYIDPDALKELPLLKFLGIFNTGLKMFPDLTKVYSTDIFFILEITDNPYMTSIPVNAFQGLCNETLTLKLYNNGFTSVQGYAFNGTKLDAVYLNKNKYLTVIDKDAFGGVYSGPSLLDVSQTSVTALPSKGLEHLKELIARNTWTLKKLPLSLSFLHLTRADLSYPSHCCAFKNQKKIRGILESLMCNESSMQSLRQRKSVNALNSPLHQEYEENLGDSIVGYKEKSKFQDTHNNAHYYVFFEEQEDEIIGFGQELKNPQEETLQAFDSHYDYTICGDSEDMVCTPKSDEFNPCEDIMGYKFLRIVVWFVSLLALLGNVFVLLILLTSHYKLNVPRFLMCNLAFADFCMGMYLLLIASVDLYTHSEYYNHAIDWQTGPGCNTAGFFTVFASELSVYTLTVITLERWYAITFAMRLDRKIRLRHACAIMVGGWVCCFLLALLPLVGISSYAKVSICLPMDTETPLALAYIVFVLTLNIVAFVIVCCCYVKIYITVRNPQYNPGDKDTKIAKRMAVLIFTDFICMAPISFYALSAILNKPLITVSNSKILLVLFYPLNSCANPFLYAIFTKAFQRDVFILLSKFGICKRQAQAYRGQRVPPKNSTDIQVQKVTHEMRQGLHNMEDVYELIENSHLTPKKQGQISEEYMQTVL
# Sequence of Estrogen receptor beta (Homo sapiens) (Q92731 whole entry, looked up): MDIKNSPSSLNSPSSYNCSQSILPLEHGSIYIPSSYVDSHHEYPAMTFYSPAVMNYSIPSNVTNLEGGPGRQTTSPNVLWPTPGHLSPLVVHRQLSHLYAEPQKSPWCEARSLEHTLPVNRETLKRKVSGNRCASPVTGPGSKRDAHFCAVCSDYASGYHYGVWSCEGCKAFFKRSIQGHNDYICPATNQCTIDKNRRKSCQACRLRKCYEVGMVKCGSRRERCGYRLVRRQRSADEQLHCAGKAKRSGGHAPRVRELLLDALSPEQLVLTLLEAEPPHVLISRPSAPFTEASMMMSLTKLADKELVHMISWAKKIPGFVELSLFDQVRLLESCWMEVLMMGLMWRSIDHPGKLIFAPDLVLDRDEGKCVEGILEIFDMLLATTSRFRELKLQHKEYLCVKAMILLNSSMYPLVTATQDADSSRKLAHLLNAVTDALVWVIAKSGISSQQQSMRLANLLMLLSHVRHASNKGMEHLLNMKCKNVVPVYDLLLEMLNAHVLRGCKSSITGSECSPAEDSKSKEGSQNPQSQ
smiles,measurement,setting,value
CCN(CC)c1ccc2c(-c3ccccc3C(=O)O)c3ccc(=[N+](CC)CC)cc-3oc2c1,Potency,[1],10.9 µM (active)
same,Potency,[2],inactive
same,Potency,[3],4.33 µM (active)
same,Potency,[4],3.44 µM (active)
same,outcome,[5],inactive
same,Potency,[6],34.4 µM (active)
same,Potency,[7],inactive
same,Potency,[8],9.69 µM (active)
same,Potency,[9],8.63 µM (active)
same,Potency,[10],inactive
same,Potency,[11],6.11 µM (active)
CCCCCCCCCCCCCCCCCCOS(=O)(=O)O,Potency,[1],inactive
same,Potency,[2],inactive
same,Potency,[3],inactive
same,Potency,[4],inactive
same,outcome,[5],inactive
same,Potency,[6],inactive
same,Potency,[7],inactive
same,Potency,[12],48.6 µM (active)
same,Potency,[8],inactive
same,Potency,[9],48.6 µM (active)
same,Potency,[10],inactive
same,Potency,[13],inactive
same,Potency,[14],68.6 µM (active)
same,Potency,[11],inactive
CCOC(=O)NCCOc1ccc(Oc2ccccc2)cc1,Potency,[2],inactive
same,Potency,[15],inactive
same,Potency,[3],inactive
same,Potency,[4],inactive
same,outcome,[5],inactive
same,Potency,[8],61.1 µM (active)
same,Potency,[16],inactive
same,Potency,[10],inactive
same,Potency,[13],inactive
same,Potency,[14],inactive
same,Potency,[11],inactive
CCOc1ccc(N=Nc2ccc(/C=C/c3ccc(N=Nc4ccc(OCC)cc4)cc3S(=O)(=O)O)c(S(=O)(=O)O)c2)cc1,Potency,[2],inactive
same,Potency,[15],inactive
same,Potency,[3],30.2 µM (active)
same,Potency,[4],21.4 µM (active)
same,outcome,[5],inactive
same,Potency,[8],21.4 µM (active)
same,Potency,[9],inactive
same,Potency,[16],inactive
same,Potency,[13],inactive
same,Potency,[14],inactive
same,Potency,[11],38 µM (active)
Cc1oc2c(NC(=O)c3c(Cl)cccc3Cl)cccc2c1C(C)(C)O,Potency,[17],13.7 µM (active)
same,Potency,[2],inactive
same,Potency,[3],inactive
same,Potency,[4],inactive
same,outcome,[5],inactive
same,Potency,[6],8.63 µM (active)
same,Potency,[8],21.7 µM (active)
same,Potency,[9],30.6 µM (active)
same,Potency,[10],inactive
same,Potency,[13],inactive
same,Potency,[14],inactive
same,Potency,[11],inactive
CNCCCCOc1ccccc1Cc1ccccc1,Potency,[17],inactive
same,Potency,[2],inactive
same,Potency,[15],inactive
same,Potency,[3],33.5 µM (active)
same,Potency,[4],inactive
same,outcome,[5],inactive
same,Potency,[6],10.6 µM (active)
same,Potency,[7],inactive
same,Potency,[12],11.9 µM (active)
same,Potency,[9],11.9 µM (active)
same,Potency,[10],inactive
same,Potency,[13],inactive
same,Potency,[11],inactive
CN(C)c1ccc(/C=C/c2ccc([N+](=O)[O-])cc2)cc1,"viability change, negative = cytotoxic",[1],4% [at 8.39 µM]
same,Potency,[2],0.872 µM (active)
same,"viability change, negative = cytotoxic",[4],8.12% [at 8.39 µM]
same,activity change,[5],7.46% [at 8.39 µM]
same,"activity change, negative = inhibition",[6],48% [at 8.39 µM]
same,"activity change, negative = cytotoxicity",[8],4.91% [at 8.39 µM]
same,"activity change, negative = cytotoxicity",[9],-2.6% [at 8.39 µM]
same,"activity change, negative = cytotoxicity",[16],-2.95% [at 8.39 µM]
same,cAMP activity change,[13],"6.39% [at 8.39 µM, stronger effect = higher value]"
same,"activity change, negative = inhibition",[14],-4.14% [at 8.39 µM]
same,"activity change, negative = cytotoxicity",[11],3.06% [at 8.39 µM]
C=CC(=O)OCCOCCOCCOCCOC(=O)C=C,Potency,[2],inactive
same,Potency,[15],inactive
same,Potency,[3],27.4 µM (active) and 21.5 µM (active)
same,Potency,[4],19.4 µM (active) and 27.1 µM (active)
same,outcome,[5],inactive
same,Potency,[6],3.08 µM (active) and 6.06 µM (active)
same,Potency,[8],61.4 µM (active) and 54 µM (active)
same,Potency,[16],inactive
same,Potency,[10],inactive
same,Potency,[13],inactive
same,Potency,[14],inactive
same,Potency,[11],54.8 µM (active) and 68 µM (active)
CC(C)(CO)[N+](=O)[O-],Potency,[1],inactive
same,Potency,[2],inactive
same,Potency,[3],inactive
same,Potency,[4],inactive
same,Potency,[6],inactive
same,Potency,[7],inactive
same,Potency,[12],inactive
same,Potency,[8],inactive
same,Potency,[9],inactive
same,Potency,[16],inactive
same,Potency,[11],inactive
CN(C)CCCN1c2ccccc2Sc2ccccc21,Potency,[1],inactive
same,Potency,[2],inactive
same,outcome,[5],inactive
same,Potency,[6],11.9 µM (active)
same,Potency,[9],21.1 µM (active)
same,Potency,[16],26.6 µM (active)
same,Potency,[11],inactive
